Laboratory results reported in PubChem BioAssay AID1159580 (chemical genetic matrix, 2015).
Several values for one entry are separate records, joined by “and”; a condition that tells them apart may be missing. Equal entries are not always repeated. Among all 5,500 compounds or so, about 2,000 (36%) were called active. Another 18% or so got no clear call; they are omitted. Cut-off read from the data, not from the text of the source: active = normalized growth mostly below about 0.91 (no sharp cut-off); inconclusive = no clear call, values can overlap the other calls; inactive = mostly above about 0.92. The list shows a part of the results.

Test: chemical genetic growth profiling, strain panel (AID 1159580);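 note: tested at 20 µM; growth read once vehicle control cultures reached saturation at 30 °C; 1 = growth at the plate median or of vehicle wells; lower values mean less growth of the strain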
Conditions: S. cerevisiae deletion strains, growth OD

Measured: normalized growth

COc1ccc2cc([C@H](C)CO)ccc2c1
inactive: locus YAL013W, strain DEP1, active compounds read low 0.982 | locus YAL021C, strain ccr4, active compounds read low 1.04 | locus YAL026C, strain drs2, active compounds read low 1.01 | locus YAL030W, strain snc1, active compounds read low 1 | locus YBL061C, strain skt5, active compounds read low 1.01 | locus YBR009C, strain hhf1, active compounds read low 1.01 | locus YBR021W, strain FUR4, active compounds read low 1.02 | locus YBR023C, strain chs3, active compounds read low 1.01 | locus YBR171W, strain sec66, active compounds read low 1.01 | locus YBR229C, strain ROT2, active compounds read low 0.947 | locus YBR231C, strain swc5, active compounds read low 1.07 | locus YBR279W, strain paf1, active compounds read low 1.01 | locus YCL011C, strain gbp2, active compounds read low 1.01 | locus YCL016C, strain dcc1, active compounds read low 1.01 | locus YCL029C, strain bik1, active compounds read low 0.976 | locus YCL061C, strain MRC1, active compounds read low 1.02 | locus YCL069W, strain vba3, active compounds read low 1.01 | locus YCR088W, strain abp1, active compounds read low 0.936 | locus YDL005C, strain med2, active compounds read low 1.02 | locus YDL035C, strain GPR1, active compounds read low 0.955 | locus YDL040C, strain nat1, active compounds read low 1.01 | locus YDL074C, strain BRE1, active compounds read low 0.996 | locus YDL101C, strain DUN1, active compounds read low 0.989 | locus YDL134C, strain PPH21, active compounds read low 0.98 | locus YDL185W, strain tfp1, active compounds read low 0.962 | locus YDL192W, strain arf1, active compounds read low 0.966 | locus YDR001C, strain nth1, active compounds read low 1.01 | locus YDR069C, strain doa4, active compounds read low 1.02 | locus YDR101C, strain arx1, active compounds read low 0.976 | locus YDR137W, strain rgp1, active compounds read low 1.03 | locus YDR150W, strain NUM1, active compounds read low 0.974 | locus YDR159W, strain sac3, active compounds read low 1 | locus YDR162C, strain NBP2, active compounds read low 0.961 | locus YDR195W, strain ref2 1.04 | locus YDR297W, strain sur2, active compounds read low 1.01 | locus YDR318W, strain mcm21, active compounds read low 0.98 | locus YDR334W, strain swr1, active compounds read low 1.03 | locus YDR335W, strain msn5, active compounds read low 1.02 | locus YDR388W, active compounds read low 0.983 | locus YDR392W, strain spt3, active compounds read low 1.03 | locus YDR502C, strain sam2, active compounds read low 0.95 | locus YEL003W, strain gim4, active compounds read low 1.01 | locus YEL037C, strain rad23, active compounds read low 1.01 | locus YEL061C, strain CIN8 (second series), active compounds read low 1.01 | locus YEL061C, strain CIN8, active compounds read low 0.987 | locus YER015W, strain faa2, active compounds read low 1.01 | locus YER016W, strain bim1, active compounds read low 1.01 | locus YER110C, active compounds read low 0.954 | locus YER111C, strain swi4, active compounds read low 1.02 | locus YER155C, strain BEM2 (second series), active compounds read low 1.01 | locus YER155C, strain BEM2, active compounds read low 1.01 | locus YER167W, strain BCK2, active compounds read low 0.975 | locus YFR010W, strain ubp6, active compounds read low 1.02 | locus YGL078C, strain dbp3, active compounds read low 0.982 | locus YGL086W, strain mad1, active compounds read low 0.984 | locus YGL167C, strain pmr1, active compounds read low 1.01 | locus YGL173C, strain kem1, active compounds read low 1 | locus YGL227W, strain vid30, active compounds read low 1 | locus YGL240W, strain doc1, active compounds read low 1.01 | locus YGL248W, strain PDE1, active compounds read low 0.98 | locus YGL253W, strain hxk2, active compounds read low 1.03 | locus YGR078C, strain PAC10, active compounds read low 0.987 | locus YGR135W, strain pre9, active compounds read low 0.949 | locus YGR229C, strain SMI1, active compounds read low 0.979 | locus YGR252W, strain gcn5, active compounds read low 0.894 | locus YHR013C, strain ard1, active compounds read low 1.07 | locus YHR027C, strain rpn1, active compounds read low 1.01 | locus YHR030C, strain SLT2, active compounds read low 0.985 and 0.928 | locus YHR079C, strain IRE1 (second series), active compounds read low 0.979 | locus YHR079C, strain IRE1, active compounds read low 0.95 | locus YHR094C, strain hxt1, active compounds read low 0.981 | locus YHR129C, strain ARP1, active compounds read low 0.995 | locus YHR142W, strain chs7, active compounds read low 1.02 | locus YHR200W, strain rpn10, active compounds read low 0.973 | locus YIL066C, strain RNR3, active compounds read low 0.969 | locus YIL073C, strain SPO22, active compounds read low 0.954 | locus YIL125W, strain kgd1, active compounds read low 0.974 | locus YIR030C, strain dcg1, active compounds read low 0.975 | locus YJL092W, strain hpr5, active compounds read low 1.01 | locus YJL095W, strain BCK1 (second series), active compounds read low 1 | locus YJL095W, strain BCK1, active compounds read low 0.996 and 0.935 | locus YJL115W, strain asf1, active compounds read low 1.02 | locus YJL129C, strain trk1, active compounds read low 1.02 | locus YJL134W, strain LCB3, active compounds read low 0.984 | locus YJL154C, strain vps35, active compounds read low 1.01 | locus YJL164C, strain tpk1, active compounds read low 1.01 | locus YJL166W, strain qcr8, active compounds read low 1.01 | locus YJL168C, strain set2, active compounds read low 0.982 | locus YJL187C, strain SWE1 (second series), active compounds read low 0.982 | locus YJL187C, strain SWE1, active compounds read low 1.01 | locus YJR043C, strain POL32, active compounds read low 0.994
